Reference: ChEMBL document CHEMBL3433997, “St. Jude Leishmania screening dataset” (2016)

Target: Glucose transporter (Leishmania mexicana) (UniProt O61059)
Test: ST_JUDE_LEISH: Cytotoxicity at 2uM final concentration against transgenic Leishmania Mexicana promastigotes LmGT2 that are glucose transport deficient and complemented with the L. Mexicana glucose transporter 2. Activity is measured by DNA content using SYBR green in vitro
Format: functional

SMILES	inhibition [%]
COc1ccc(S(=O)(=O)Nc2cc(Br)cc3c2OCCC3)cc1N1CCN(C(=O)C(Cl)(Cl)Cl)CC1	-0.3
COCCOCCOCCn1ccc2c3c(N)nc(N)nc3ccc21	2.29
Cc1cc(F)ccc1-c1nc(NCC(O)CNCCc2ccccc2)nc2c1ccc(=O)n2-c1c(F)cccc1F (stereo not given)	6.47
Fc1cccc(Nc2nc(NCCc3ccc(Cl)cc3)nc(Nc3cccc(F)c3)n2)c1	-4.86
CCc1nnc2sc(-c3cccc(NC(=O)c4ccc(C)c([N+](=O)[O-])c4)c3)nn12	2.48
Cc1cc(=NN=Cc2ccc(Cl)cc2)c2ccccc2[nH]1	3.97
CCCC(CNCc1cccc(SC(F)(F)F)c1)CNc1cc(=O)c2ccccc2[nH]1 (stereo not given)	3.17
CS(=O)(=O)CCNCc1cc(-c2cc3ncnc(Nc4ccc(OCc5cccc(F)c5)c(Cl)c4)c3s2)cs1	5.4
O=C(NCCCN1CCC(Cc2ccccc2)CC1)c1cc2c(Cl)nc3ccccc3c2s1	-0.45
Cc1ccc(NC(=O)c2cc(Br)cc(N3CCCN(C)CC3)c2)cc1F	-1.29
COc1cc(OCCCN(C)Cc2ccc(OC)c(OC)c2)ccc1NC(=O)c1cccc2c(O)c3cccc(F)c3nc12	0.63
COc1ccc2nccc([C@@H](O)CN3CCC(NC(=O)c4cc5ccccc5[nH]4)CC3)c2c1	38.7
Oc1c(Br)cc2oc3c(c2c1CNCc1ccccc1)CCCC3	-0.81
O=C(NCCCCN1CCC(c2ccc(OC(F)(F)F)cc2)CC1)c1ccc(NC(=O)c2ccc(Cl)cc2)cc1	-1.72
O=C1CSc2ccc(CNC3CCN(CCc4c(F)cnc5ccc(F)cc45)CC3)nc2N1	-1.74
CCC(C)Oc1ccc2nc(N)nc(N)c2c1Cl (stereo not given)	30
CCOC(=O)c1c(C)noc1Nc1cccc(C)c1C	-4.02
COc1ccccc1OCCN(CC(O)COc1cccc2[nH]c3ccccc3c12)CC(O)COc1cccc2[nH]c3ccccc3c12 (stereo not given)	2.35
O=C(Nc1cc(C(F)(F)F)cc(C(F)(F)F)c1)c1cccc([N+](=O)[O-])c1	2.84
COc1cc2c(cc1N1CCN(C)CC1)N(C(=O)Nc1ccc(-c3ccncc3)c(Cl)c1Cl)CC2	0.64

SMILES	inhibition [%]
CS(=O)(=O)CCCNCc1ccc(-c2cc3c(Nc4ccc(OCc5ccccc5)cc4)ncnc3cn2)o1	2.01
CC(C)c1ccc(NC(=O)c2cccc(CN3CCCN(CC4CCCCC4)CC3)c2)cc1	9.65
O=C(c1ccc(O)c(-c2cc(Cl)cc(Cl)c2)c1)N1CCCC1	-0.96
COc1ccc(C2CC(c3cccs3)=NN2C(=O)COc2cccc(C(C)=O)c2)cc1OC (stereo not given)	-2.22
Oc1ccc(CCNCc2ccc(OCc3ccccc3)c(OCc3ccccc3)c2)cc1	68.5
Cn1cncc1C(=O)Nc1cccc(-c2cccc(-c3nc4cc(F)ccc4[nH]3)c2)c1	1.75
COc1cc2ccccc2c(OC)c1CNCCCCCCNCc1c(OC)cc2ccccc2c1OC	12.4
O=C(Nc1cccc(-c2ccc(-c3nc4cc(F)ccc4[nH]3)s2)c1)c1cccnc1	3.13
CCn1cc(-c2nc(-c3cc(OC)cc(OC)c3)no2)c(=O)c2ccccc21	2.79
CCNc1cc(C(=O)N[C@@H](Cc2ccccc2Cl)[C@H](O)CNC(C)CCCC(C)C)cc(N2CCCCS2(=O)=O)c1 (stereo not given in full)	-2.24
COc1cccc(-c2cc(C(=O)Nc3cc(Oc4ccc(O)cc4)cc([N+](=O)[O-])c3)on2)c1	3.98
O=C(CCc1c[nH]cn1)Nc1ccc(-c2cccc(-c3nc4ccccc4[nH]3)c2)cc1	0.03
CCOc1ccc(C(Cc2ccccc2)NC(=O)c2cccnc2)cc1OCC (stereo not given)	-0.89
COc1ccc2nccc(NC(=O)C3CCC(NCc4ccc5c(c4)NC(=O)CS5)CC3)c2c1 (stereo not given)	0.5
Cc1cc(N)c2cc(NC(=O)c3cccc4ccccc34)ccc2n1	0
CC1=C(C(=O)Nc2ccccc2)C(c2ccc([N+](=O)[O-])cc2)n2ncc(C(=O)Nc3ccccc3)c2N1 (stereo not given)	5.18
O=C(N[C@H]1CCN(CCc2ccc(O[C@H]3CCNC3)c(Cl)c2)C1)c1ccc(Cl)c(Cl)c1	3.35
Clc1ccc(CCNCCCCCCNCCc2ccc3c(c2)OCO3)cc1	7.21
CCOC(=O)CCc1cc(F)c(F)c(OC[C@H](O)CNC(C)(C)C(O)c2ccc3ccccc3c2)c1 (stereo not given in full)	0.21
Cc1ccccc1N1CCN(c2ccc(C(=O)Nc3ccccc3)cn2)CC1	3.84
